target: Solute carrier family 2, facilitated glucose transporter member 1 (Homo sapiens) (UniProt P11166); test: ST_JUDE_LEISH: Cytotoxicity at 2uM final concentration against transgenic Leishmania Mexicana promastigotes LmGLUT1 that are glucose transport deficient and complemented with the human glucose transporter GLUT1. Activity is measured by DNA content using SYBR green in vitro; type: functional
Sequence (P11166 whole entry): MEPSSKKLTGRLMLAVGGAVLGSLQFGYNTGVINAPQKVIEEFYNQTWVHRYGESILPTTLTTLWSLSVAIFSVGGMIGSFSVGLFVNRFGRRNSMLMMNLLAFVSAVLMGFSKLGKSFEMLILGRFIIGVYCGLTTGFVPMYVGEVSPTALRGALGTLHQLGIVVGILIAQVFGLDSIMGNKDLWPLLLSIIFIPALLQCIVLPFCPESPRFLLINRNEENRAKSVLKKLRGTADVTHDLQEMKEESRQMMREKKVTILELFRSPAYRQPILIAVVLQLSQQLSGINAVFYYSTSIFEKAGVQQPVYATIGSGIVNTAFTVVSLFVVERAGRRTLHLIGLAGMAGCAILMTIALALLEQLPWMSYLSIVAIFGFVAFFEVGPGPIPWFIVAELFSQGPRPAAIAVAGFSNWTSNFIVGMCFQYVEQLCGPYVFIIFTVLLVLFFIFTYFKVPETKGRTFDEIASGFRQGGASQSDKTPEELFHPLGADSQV

| SMILES | inhibition [%] |
| --- | --- |
| COc1cc(NC(=O)c2c(-c3c(F)cccc3Cl)noc2C)c(OC)cc1Cl | -2.64 |
| CCN(CC)C(C)(C)CN(Cc1ccc(-c2ccc(C(F)(F)F)cc2)cc1)C(=O)Cn1c(CCc2cccc(F)c2F)nc(=O)c2ccccc21 | 6.6 |
| COc1ccc(C(=O)CCC(=O)N(CCSC(C)(C)C)Cc2ccc(-c3ccc(CNCCc4ccc(S(C)(=O)=O)cc4)cn3)cc2)cc1F | 10.4 |
| CC(C)c1ccc(NC(=O)N2CCc3ccc(OCCN(C(C)C)C(C)C)cc32)c(Br)c1 | -3.12 |
| Cc1ccc2c(c1)C1(CC(=O)N(CCc3scnc3C)C1=O)C(=O)N2Cc1ccccc1 (stereo not drawn) | 2.62 |
| CCc1cn2c3c(cc(C(=O)N[C@@H](Cc4ccccc4)[C@H](O)CNCc4ccccc4C)cc13)N(C)S(=O)(=O)CC2 | 3.43 |
| COc1cccc(CN2CCCN(Cc3cccc(NC(=O)c4ccc(-c5ccccc5)cc4)c3)CC2)c1 | 0.95 |
| COC(=O)c1ccc2nc(-c3ccc(/C=C/C(=O)NCc4ccc(Cl)c(Cl)c4)cc3)[nH]c2c1 | 3.11 |
| O=C(NC1CCN(c2ccnc3cc(Cl)ccc23)C1)c1cccc(F)c1 (stereo not drawn) | 0.95 |
| O=C(Nc1ccc2[nH]c(-c3ccccc3)nc2c1)c1cc(-c2ccc3c(c2)OCCO3)n[nH]1 | 12.2 |
| O=C(NCCCCN1CCC(c2c[nH]c3ccccc23)CC1)c1ccc(-c2ccc(C(F)(F)F)cc2)cc1 | 0.97 |
| Fc1ccccc1-c1cc(Nc2ccncc2)nc(-c2cccnc2)n1 | 0.54 |
| N=C(NCC1CC1c1ccccc1)c1cccc(C(=N)NCC2CC2c2ccccc2)n1 (stereo not drawn) | 5.1 |

— ChEMBL document CHEMBL3433997, “St. Jude Leishmania screening dataset” (2016)
